Bioassay records as filed in PubChem.
Rows were chosen to be rich in hits. Some 6.2% of all compounds tested hit in one or more screens of this group.
KB-3-1 cytotox: KB-3-1 parental cell cytotoxicity; AID 1347075; KB-3-1 viability, CellTiter-Glo ATP luminescence, 72 h; Potency, µM (doses to about 46.1 µM), actives largely listed as cytotoxic; hit rate 1.4% among 400,000; note: nearly all actives have a fitted effect of over 60% in size
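Here the drug-naive KB-3-1 line serves as comparator for MDR sub-line selectivity; cells received compound titrations, 72 h at 37 °C, then CellTiter-Glo readout.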
HT1080 IDH1KD tx: kills HT-1080 cells with IDH1 knockdown; Potency, µM (titrated, usually from 46.1 µM), hits mostly cytotoxic; HT-1080 IDH1 knockdown viability, ATP luminescence, 48 h; hit rate 2% among 360,000; AID 686971
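Cytotoxicity counter-line: IDH1KD HT-1080, 48 h, CellTiter-Glo. Curves classed by r2, magnitude and activity.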
HT1080NT lethal: kills 2HG-producing HT-1080-NT fibrosarcoma cells. HT-1080-NT fibrosarcoma viability, CellTiter-Glo ATP luminescence, 48 h. Potency, µM (titrated, usually from 46.1 µM), actives largely listed as cytotoxic. hit rate 1.6% among 360,000. AID 686970;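 note: NT is the 2HG producing partner of a matched IDH1 knockdown line; nearly all actives have a fitted effect of over 55% in size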
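Luminescent CellTiter-Glo readout after 48 hours of compound exposure at 37 degrees C defined viability of HT-1080-NT cells. Activity was normalized to DMSO wells and cell-free media wells; concentration-response curves were fitted and assigned curve classes.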
ATXN2 expr inh: ATXN2 expression inhibition | HEK-293 ATXN2-luciferase reporter, luminescence, 24 h | Potency, µM (doses to about 57 µM), usual class: inhibitors | hit rate 0.72% among 360,000; note: nearly all actives have a fitted effect of over 55% in size
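ATXN2-luciferase reporter cells (luciferase flanked by upstream and downstream ATXN2 gene portions) were treated 24 h at 37 °C with compounds at up to 57 uM. SteadyGlo luminescence gave expression; GF-AFC fluorescence gave viability.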
KB-V1 MDR tox: KB-V1 MDR subline cytotoxicity; KB-V1 MDR cells viability, CellTiter-Glo, 72 h; hit rate 3.4% among 400,000; Potency, µM (highest dose often 46.1 µM), usual class: cytotoxic; note: nearly all actives have a fitted effect of over 60% in size
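Compound-treated KB-V1 multidrug-resistant cells, 72 h, 37 degrees C; viability by CellTiter-Glo. Fitted qHTS curves give the values.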
ATXN viability: viability counter-screen for ATXN expression inhibitors | S2 cells (HEK-293 line with an ATXN2-luciferase reporter) viability, CellTiter-Fluor protease fluorescence, 24 h | Potency, µM (highest dose often 56.7 µM), most hits filed as cytotoxic | hit rate 0.49% among 400,000 | AID 651635; note: nearly all actives have a fitted effect of over 40% in size
Hits are given with their value; – = inactive; ? = inconclusive; · = not tested or not shown; ! = a repeat was not active. Calls come from the whole dose curve; as a rule, active = well fitted curve in the direction sought with a large enough effect; inconclusive = small, poorly fitted or top-dose-only effect, or another doubt; inactive = no such curve, though single readings can be large; an effect the other way counts as inactive or inconclusive.

SMILES | KB-3-1 cytotox | HT1080 IDH1KD tx | HT1080NT lethal | ATXN2 expr inh | KB-V1 MDR tox | ATXN viability
CCC(=O)Nc1sc2c(c1C(N)=O)CCN(C(C)=O)C2 | – | – | – | – | – | –
COC(=O)c1c(-c2ccc(C)cc2)csc1NC(=O)Cc1ccc(OC)c(OC)c1 | ? | – | – | – | 2.6µM | –
O=C(c1ccco1)N1CCN(C(=O)c2ccco2)C1=S | 11.6µM | 16.4µM | ? | – | 16.4µM | ?
CCOc1ccc2nc(NCCCNS(=O)(=O)c3ccc(F)cc3)c(C#N)cc2c1 | 18µM | – | – | – | – | ·
O=c1c(-c2ccc(Cl)cc2)c(C(F)(F)F)oc2c(CN3CCCCC3)c(O)ccc12 | ? | · | · | – | ? | –
Cc1ccc(NC(=O)c2cc(S(=O)(=O)NCCc3ccccc3)ccc2F)cc1Cl | – | 16µM | 16µM | – | – | –
Cc1cccc2c1CC[C@H](CN1CCC(c3c(Cl)cccc3Cl)CC1)C[C@@H]2O | · | · | · | – | · | ·
O=C(Nc1ccc(Br)c(C(F)(F)F)c1)c1ccc(C(F)(F)F)cc1 | ? | 13µM | 21µM | ? | ? | –
CCS(=O)(=O)Nc1cc(C(=O)N2CCC[C@H]2CO)c2c(c1)nc(-c1ccccc1)n2C | · | · | · | · | · | –
Cc1cccc(NS(=O)(=O)c2ccc3c(c2)CC(C)N3C(=O)C2CCC2)c1C (centres undefined) | 23.1µM | · | · | – | ? | ?
NC1=C(Br)C(=O)c2ncccc2C1=O | 2.59µM | 3.26µM | 3.26µM | 5.32µM | 3.66µM | 13.4µM
N=c1c2c(n(Cc3ccc(Cl)cc3)c3c1CCC3)CCC2 | – | 7.08µM | 5.01µM | ? | – | –
CN(C)c1ccc(CNC(=O)CCCN2C(=O)c3cccnc3Oc3ccc(Cl)cc32)cc1 | – | · | · | · | – | ·
CCC1CN(CCNC(=O)c2ccnc(Cl)c2)Cc2cc(OC)ccc2O1 (centres undefined) | · | · | · | · | · | –
C=CCNc1nc(Cl)nc(Nc2ccc(OC)cc2)n1 | – | – | ? | – | 13µM | –
O=c1c2cn[nH]c2nc(SCc2cccc(Br)c2)n1-c1ccc(Cl)cc1 | – | · | · | · | – | ·
C/C(=N\NC(=O)C1CC1c1ccccc1)c1ccc(C)s1 (centres undefined) | – | – | – | – | – | –
Cc1ccc(/C=N/NC(=O)CCCOc2ccc(Cl)cc2Cl)cc1[N+](=O)[O-] | ? | ? | ? | – | – | –
O=S1(=O)N=C(Oc2cccc(C(F)(F)F)c2)c2ccccc21 | ? | · | · | · | – | ·
COc1ccc(-c2cc(C(=O)N3CC4(C)CC3CC(C)(C)C4)no2)cc1 (centres undefined) | ? | – | – | – | – | –
N#Cc1cc2sc3nnc(-c4ccncc4)n3c2cc1C#N | 6.5µM | ? | ? | – | 2.1µM | –
CCCCc1nn2c(=O)cc(COC(=O)CNC(=O)COc3ccc(C)cc3)nc2s1 | – | · | · | – | ? | –
O=C1NC[C@H](Cc2ccccc2)N(C[C@H]2CCCN2C[C@H](Cc2ccccc2)N2C[C@H](Cc3ccccc3)N(CC3CCCCCC3)C(=O)C2=O)C1=O | ? | ? | ? | ? | – | 17.8µM
O=[N+]([O-])c1cc(-c2ncccn2)c([N+](=O)[O-])s1 | 16µM | 21µM | 16µM | ? | ? | ·
CCc1cccc(NCc2ccccc2-c2nnc(-c3ccccc3Cl)o2)c1 | – | · | · | – | – | –
SMILES | KB-3-1 cytotox | HT1080 IDH1KD tx | HT1080NT lethal | ATXN2 expr inh | KB-V1 MDR tox | ATXN viability
c1ccc(-c2nc(-c3cnc4ccccc4n3)cs2)cc1 | ? | · | · | · | – | ·
O=C(NN=Cc1ccccc1O)C1CC1 | – | – | – | – | ? | –
Cc1ccc(CNC(=O)C2CCCN(S(=O)(=O)c3cccc4nsnc34)C2)cc1 (centres undefined) | – | · | · | – | – | –
CCOC(=O)C1(CCOc2ccccc2)CCN(Cc2ccc3c(c2)OCCO3)CC1 | – | ? | 18µM | – | – | –
Cc1cccc(N2C(=O)CS(=O)(=O)C23C(=O)N(C)c2ccccc23)c1 (centres undefined) | – | · | · | – | ? | –
O=C(NCCc1ccccc1)[C@@H]1CC=C[C@@H]2CCN(C3CC3)C(=O)[C@@H]21 | – | · | · | · | – | ·
Cc1c(Cn2c(C)nc3c(C(=O)O)cc(N4CCOCC4)cc32)cccc1C(F)(F)F | · | · | · | – | · | ·
C#C[C@]1(O)CC[C@H]2[C@H]3CCc4cc(OC)ccc4[C@H]3CC[C@@]21C | · | · | · | – | · | ·
CC(=O)Nc1ccc(S(=O)(=O)N2c3ccc(F)cc3CCC2C)cc1 (centres undefined) | 9.2µM | 20.6µM | ? | ? | – | ?
CC1CCCCN1C(=O)c1cc(-c2ccc(Cl)c(Cl)c2)on1 (centres undefined) | – | – | – | – | 18.4µM | –
CC(C)c1ccc(NC(=O)Nc2nc(C(N)COCc3ccccc3)cs2)cc1 (centres undefined) | ? | ? | 21µM | ? | ? | ?
CN(C)c1ccc(/C=C/c2ccnc3ccc(Cl)cc23)cc1 | – | · | · | · | – | ·
CCC(c1nnnn1-c1ccc2c(c1)OCCO2)N1CCN(C/C=C/c2ccccc2)CC1 (centres undefined) | – | – | – | – | 8.2µM | ?
